The text below walks through data of PubChem BioAssay AID602399 (Sanford-Burnham Center for Chemical Genomics, 2012).

The structures appear in SMILES notation. Among all 360,000 compounds or so, about 2,800 (0.78%) were called active. The full list was thinned out, with actives kept by preference. Unmarked numbers belong to inactive results. Cut-off read from the data, not from the text of the source: active = inhibition above about 26%; inactive = the rest.

The subject of this assay is Nicotinate-nucleotide adenylyltransferase NadD (Staphylococcus aureus N315). The assay can be described thus: S. aureus NadD enzyme activity blockers – biochemical, colorimetric, uHTS, primary screen (AID 602399). As to conditions: purified NadD enzyme, colorimetric absorbance read-out; at 20 µM; stronger effect = higher value.
For `COc1cccc(C(O)c2nc(-c3ccc(C)c(C)c3)cs2)c1` (centres undefined), the inhibition was -4.75%. With `CCN(CC)C(=O)c1sc2nc(-c3ccccc3)ccc2c1N`, the inhibition was 29.7% (active).

For `CCOc1ccc(NC(=O)c2ccc(CSc3nnnn3C)cc2)cc1`, the inhibition was -3.76%. Consider `COc1cccc(CNCCc2c[nH]c3ccccc23)c1OCc1ccccc1F`, for which the inhibition was -4.86%.

Consider `O=C(NCc1ccccc1Cl)c1ccc2c(=O)n(CC3CCCO3)c(=S)[nH]c2c1` (centres undefined), for which the inhibition is -3.54%.

For the compound `CC(=O)Nc1ccc(SCC(=O)Nc2ccccc2Oc2ccccc2)cc1`, the inhibition is -2.74%. Under `CSc1nc(-c2ccco2)nn1C(=O)c1ccccc1Cl` stands -4.61%. With `COc1cc(C2c3cc4c(cc3C(O)C3COC(=O)C23)OCO4)cc(OC)c1OC` (centres undefined) the figure was 0.207%; with `O=C(O)CCCCCCCCc1cn(CN2C(=O)c3ccccc3C2=O)nn1`, 1.47%; with `O=C(N/N=C/c1ccc(Cl)cc1)c1nc2ccc([N+](=O)[O-])cc2c(=O)[nH]1`, 42.6% (active).

Consider `C/C(=N\NC(=O)CNc1cccc2ccccc12)c1ccc(Br)s1`, for which the inhibition was 64.5% (active).

On to `COCCNC(=O)Cn1cc2c(n1)CCCCC2`, for which the inhibition was 4.24%. On to `C#CCOCCOCCOCCNc1nc(N2CCN(C(=O)CCCCCCCCCCNC(=O)Cn3cc(CCCCCN)nn3)CC2)nc(N2CCN(C(=O)CCCCCCCCCCNC(=O)[C@H](CO)n3cc(CCCSC)nn3)CC2)n1`, for which the inhibition is 46.8% (active). With `CCOC(=O)CC1COCCN1C(=O)c1cc(COc2ccc(F)c(F)c2)on1` (centres undefined), the inhibition was -4.39%. Consider `COc1ccc(CCNC(=O)/C(C#N)=C2\N=C(NC(=O)c3cccs3)c3ccccc32)cc1`, for which the inhibition is 2.29%. `Cc1cc(C(=O)CSc2nc(N)cc(=O)[nH]2)c(C)n1-c1cccc(F)c1`: the inhibition is 23.5%. With `Cc1ccc(-c2nn(-c3ccccc3)cc2/C=C2\SC(=S)N(CCCCCC(=O)O)C2=O)o1` the figure was 34.1% (active); with `O=[N+]([O-])c1ccccc1/C=N/n1c(COc2ccccc2)n[nH]c1=S`, 4.33%; with `Cn1c(N)c(C(=O)COC(=O)c2cccc(S(=O)(=O)N3CCOCC3)c2)c(=O)n(C)c1=O`, -4.47%.

As for `Cc1cc(O)c(Sc2ccccc2)c(=O)o1`, the inhibition is -2.78%. On to `COc1cccc(-n2c(=S)sc3c(=O)n(-c4ccccc4OC)c(SCC4OCCO4)nc32)c1`, for which the inhibition was -4.72%. In the case of `Cc1ccnc2nc(C(=O)Nc3nnc(-c4ccccc4)o3)nn12`, the inhibition was -3.89%. As for `O=c1oc(-c2ccco2)nc2sc3c(c12)CCCCC3`, the inhibition is -5.51%.

Turning to `Cc1cccc(NC(=O)CN2CCN(C(=O)C3CCN(C(=O)/C=C/c4ccccc4)CC3)CC2)c1C`, the inhibition was 5.55%. In the case of `COc1ccc(S(=O)(=O)NCc2cccnc2)cc1NC(=O)c1ccc(C)cc1`, the inhibition is -1.72%. Consider `COc1cc(CNC2CCCC2)c(Br)cc1OCc1ccccc1`, for which the inhibition is -2.14%. Take `CC(=O)Nc1cc(-c2ccc(N3CCN(C)CC3)cc2)cn2c(-c3ccc(F)cc3)cnc12`: the inhibition is 0.533%. As for `Cc1ccc(Cl)cc1NC(=O)C1CCN(S(C)(=O)=O)CC1`, the inhibition is -1.83%. For `S=c1[nH]nc(-c2cccs2)n1/N=C/c1cn(-c2ccccc2)nc1-c1ccc(Cl)cc1`, the inhibition is 32.6% (active). With `CCCNC(=O)C1CC(=O)N(c2ccc(OCc3ccccc3)cc2)C1` (centres undefined) the figure was 0.155%; with `O=C(N/N=C/C=C/c1ccco1)c1cccs1`, 5.08%. With `O=C1/C(=C\c2ccc([N+](=O)[O-])cc2)CS(=O)(=O)C/C1=C/c1ccc([N+](=O)[O-])cc1`, the inhibition is 35.3% (active).

With `COc1cc(/C=C2\SC(=S)N(Nc3ncc(C(F)(F)F)cc3Cl)C2=O)cc(OC)c1OC`, the inhibition was 31.2% (active). For the compound `N#CC1=C(N)Oc2c(sc3ccccc23)C1c1ccco1` (centres undefined), the inhibition was 33.4% (active). For `CCOC(=O)C1Sc2[nH]c(=O)sc2C(c2ccc(Cl)cc2)C1C(=O)OCC` (centres undefined), the inhibition was 13.4%.

`CCOc1ccc(NS(=O)(=O)c2ccc(C(=O)NCC3CCCO3)cc2)cc1` (centres undefined): the inhibition is -1.46%.

Regarding `Cc1c(CCC(=O)N[C@@H](CC(C)C)C(=O)O)c(=O)oc2c(C)c3oc4c(c3cc12)CCCC4`, the inhibition is -0.714%.

For `Cc1[nH]c(N)nc(=S)c1CCCNc1ccccc1`, the inhibition is 4.24%. With `CCc1c(C)c2c(C)[nH]nc2oc1=O` the figure was -0.195%; with `C[C@H](NC(=O)CC[C@H]1O[C@@H](n2ccc(=O)[nH]c2=O)[C@H](O)[C@@H]1O)c1cccc2ccccc12`, -3.28%. With `O=C(O)c1ccc(COCC(F)(F)F)cc1` the figure was 57.7% (active); with `C/C(N)=C(/C#N)C(=O)COC(=O)C1CCN(C(=O)c2ccc(Cl)cc2)CC1`, -7.06%. Regarding `CCOc1ccc2nc(/N=C/c3nc(-c4ccccc4)oc3O)sc2c1`, the inhibition is 37% (active).

Regarding `Cc1cc(C(=O)OC(C)C(=O)NC2CCCCC2C)c(C)o1` (centres undefined), the inhibition is -0.327%.

On to `CCOCCCN1C(=O)C2C(C(=O)Nc3ccc(OCC)cc3)C3C=CC2(O3)C1C(=O)NC1CCCCC1` (centres undefined), for which the inhibition is -6.7%. With `Cc1ccccc1OCC(=O)N(Cc1cccc(F)c1)C1CCS(=O)(=O)C1` (centres undefined) the figure was -3.33%.

On to `CN(C)c1ccc(/C=N/NC(=O)c2ccc(Cn3cc(Br)cn3)o2)cc1`, for which the inhibition is 4.66%. With `O=C1/C(=C/c2ccc(F)cc2)SC(=S)N1NS(=O)(=O)c1ccccc1`, the inhibition is 5.39%. `C=CCN1C(=O)C(Cc2ccc(OCC)cc2)SC1=Nc1ccc(C(=O)O)cc1` (centres undefined): the inhibition was -1.51%.

Take `O=C(Nc1ccc(C(=O)O)cc1)/C(=C\c1ccccc1)NC(=O)c1ccc(Br)cc1`: the inhibition was -2.9%.

In the case of `Cc1ccc(C(=O)NNC(=O)CSc2nnc3ccccn23)cc1`, the inhibition was -1.33%. With `COc1cccc(CN(C)C(=O)CC[C@H]2O[C@@H](n3cnc4c(NC(=O)c5ccccc5)ncnc43)[C@H](O)[C@@H]2O)c1`, the inhibition is -1.41%. As to `Clc1ccc(-c2cc(C3CCNCC3)[nH]n2)c(Cl)c1`, the inhibition was -5.2%. On to `Cc1noc(NS(=O)(=O)c2ccc(NC(=O)c3oc4ccc(F)cc4c3C)cc2)c1C`, for which the inhibition was 0%.

As for `Cc1cc(OCCCC(=O)Nc2cc(S(=O)(=O)N3CCOCC3)ccc2N2CCOCC2)ccc1Cl`, the inhibition was -12.2%. For `COc1cc(C)c(C(C)C)cc1S(=O)(=O)n1ccnc1`, the inhibition is -1.45%. Regarding `COc1ccc2c(-c3ccccc3)cc(SCC(=O)N(C)C3CCS(=O)(=O)C3)nc2c1` (centres undefined), the inhibition was -1.73%. Regarding `COc1ccccc1N1CCN(c2nc(C)cc(=O)[nH]2)CC1`, the inhibition was 0.434%.

Turning to `Cc1nccc(-c2ccc(-n3c(C)ccc3C)cc2)n1`, the inhibition was 3.88%. Under `CCCCC(=O)Nc1c2c(nn1-c1ccc([N+](=O)[O-])cc1)CS(=O)(=O)C2` stands -6.61%. With `COc1ccc(NS(=O)(=O)c2ccc(NC(=S)NC(=O)/C=C/c3ccc(C)cc3)cc2)nn1` the figure was 52.5% (active). Regarding `COc1ccc(-c2ccc3[nH]c4c(c3c2)CCN2C[C@H]3[C@H](C)ON(C)[C@H]3C[C@@H]42)cc1`, the inhibition is -7.97%. `O=C(O)C1=NN(c2c(F)c(F)cc(F)c2F)C(=O)CC1`: the inhibition is -2.16%. With `NNc1cccc(C=Cc2ccccc2)cc1=O` the figure was 33.2% (active). Take `O=C(CCc1ccccc1Cl)Nc1ccc(S(=O)(=O)Nc2nccs2)cc1`: the inhibition is -3.71%. As for `CCOc1ccc(NC(=O)c2ccc(NC(=O)COC(=O)c3ccc(NC(=O)CC#N)cc3)cc2)cc1`, the inhibition was 39.8% (active).

`O=C(CSc1nnc(-c2cnccn2)n1Cc1ccco1)c1ccc(Cl)c(Cl)c1`: the inhibition was 10.3%. Consider `CCOc1ccc2nc(NCCNC(=O)C(C)(C)C)c(C)cc2c1`, for which the inhibition is -13.1%. `Cc1nn(-c2ccccc2)c(C)c1/C=N/NC(=O)CSc1nc2ccccc2c(=O)n1-c1ccccc1`: the inhibition is 30.2% (active). As to `CC(C)CC1C(=O)N(Cc2cn(CC3CCCCC3)nn2)CCS(=O)(=O)N1Cc1ccc(-c2ccc(Cl)cc2)cc1` (centres undefined), the inhibition was 2.74%. Under `COc1ccc(C(NC(=O)C2CCN(CCCc3ccccc3)CC2)c2cccs2)cc1` (centres undefined) stands 0.814%; under `COc1ccccc1/C=C/C=N/n1c(-c2ccc(Cl)cc2Cl)n[nH]c1=S`, 28% (active).

Regarding `CCc1nn(CCCC(=O)Nc2ccc(C)c(C)c2)c(=O)c2cc3occc3n12`, the inhibition is 5.14%. With `Cc1cc(C(=O)CSc2nc(N)cc(=O)[nH]2)c(C)n1CCc1ccc(Cl)cc1`, the inhibition was 45.2% (active).

`N#Cc1cc([N+](=O)[O-])ccc1Oc1cccc(/C=N/NC(=O)c2ccc(Cl)cc2)c1`: the inhibition is 19.4%.

In the case of `O=C(N/N=C/c1cccc(OC(=O)c2ccc([N+](=O)[O-])cc2)c1)c1cccnc1`, the inhibition is -12.9%. On to `Cc1ccc2cccc(O)c2[n+]1[O-]`, for which the inhibition was -2.68%. Consider `COc1cccc(/C=C/C(=O)Nc2ccc3c(c2)OCCO3)c1`, for which the inhibition is -5.58%. With `C[C@H]1COC(=O)[C@H](CC(=O)OC(C)(C)C)C/C=C\C[C@@H](CC(=O)N[C@H](CO)Cc2ccccc2)C(=O)N1` the figure was -1.24%; with `CCOC(=O)N1CCC(N2Cc3cccc(C(=O)Nc4c(C)cccc4CC)c3C2=O)CC1`, 8.26%; with `COc1cc(/C=C2\C(=N)N3N=C(CC(=O)N4CCOCC4)SC3=NC2=O)cc(OC)c1OC`, -3.62%. `Oc1ccc(C2Nc3cccc4cccc(c34)N2)cc1`: the inhibition was 57.7% (active). With `CNC(=O)c1ccsc1NC(=O)c1ccc(S(=O)(=O)N2CCc3ccccc32)cc1` the figure was 11.7%; with `NC(CSC1(c2ccccc2)c2ccccc2-c2ccccc21)C(=O)O` (centres undefined), 27.6%; with `CC1Cc2[nH][nH]c(=O)c2C(C2CC2)O1` (centres undefined), -3.07%. In the case of `Cc1cccc(NC(=O)CSC(N)=O)c1C`, the inhibition was -2.73%. Under `COc1ccc(NS(=O)(=O)c2ccc(O)c(C(=O)OCC(=O)NC3CCCCC3)c2)cc1` stands -4.71%; under `Cc1cc(C)c(C2C3=C(Nc4c2c(C)nn4-c2ccccn2)c2ccccc2C3=O)c(C)c1` (centres undefined), 33.2% (active).

With `CCCN(c1ccc(C(C)C)cc1)S(=O)(=O)c1c(C)[nH]c(=O)[nH]c1=O`, the inhibition is 6.85%.
